Experimental data reported in PubChem BioAssay (NCATS).
Values joined by “and” are separate entries in the source; they are usually repeats but may differ in a detail not shown here. Equal values may be shown once. Results filed as inconclusive are left out. Unmarked numbers belong to inactive results. Active and inactive are the calls of the source. The call rests on the fitted dose curve; in most records, active means well fitted inhibition curve with a large enough effect; inconclusive means small, poorly fitted or top-dose-only effect; inactive means flat fitted curve, though single readings scatter.

tested on: CRL-7250; assay: Cytotoxic Profiling of Annotated Libraries Using Quantitative High-Throughput Screening (AID 1296008); settings: Five cell lines viability, CellTiter-Glo ATP luminescence, 48-72 h; max response: stronger effect = lower value; further: nearly all actives have a fitted effect of over 60% in size
Method in brief: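 Compounds were pin-transferred onto cells and incubated 48 or 72 hr at 37 degree Celsius, 95% humidity. CellTiter-Glo was added, plates sat 10 min at room temperature, then ATP-coupled luminescence was imaged as the viability read-out.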
On the % scale 0 is the no-effect control and ±100 the full control effect; potency means the concentration at half of the fitted maximal effect.

| Structure (SMILES) | Potency | max response | outcome |
| --- | --- | --- | --- |
| COC(=O)Nc1ccc(-c2nc(N3CCOCC3)c3cnn(C4CCN(Cc5cccnc5)CC4)c3n2)cc1 | 118 nM (active) and 1.3 µM (active) | – | – |
| Cc1cn2cc(C(=O)N(C)CCO)cc(N[C@@H]3CCOc4cccc(C)c43)c2n1 | – | -0.414% and 0.78% | – |
| Cc1nc(N)ncc1-c1nc(N2CCOCC2)c2sc(C(C)(C)O)cc2n1 | 2.59 µM (active) | – | – |
| c1ccc2c(CCNc3ccc(Nc4ccncc4)cc3)c[nH]c2c1 | 10.5 µM (active) | – | – |
| Cc1c(CN2CCN(S(C)(=O)=O)CC2)sc2c(N3CCOCC3)nc(-c3cnc(N)nc3)nc12 | 166 nM (active) and 259 nM (active) | – | – |
| COc1cc2c(Oc3ccc4[nH]c(C)cc4c3F)ncnc2cc1OCCCN1CCCC1 | 8.2 µM (active) | – | – |
| Nc1ncnc2c1c(-c1cnc3[nH]ccc3c1)nn2C1CCCC1 | 118 nM (active) and 920 nM (active) | – | – |
| C=C1C(=CC=C2CCCC3(C)[C@@H]([C@H](C)C=CC=CC(O)(CC)CC)CC[C@@H]23)C[C@@H](O)C[C@@H]1O (stereo partly drawn) | – | 4.9% | – |
| Cc1ccc(CN2CCNCC2)cc1NC(=O)CNc1ccc(F)c(F)c1 | – | – | inactive |
| CN1CC[C@@H](c2c(O)cc(O)c3c(=O)cc(-c4ccccc4Cl)oc23)[C@@H](O)C1 | 0.166 µM (active) | – | – |
| CC(C)c1nn(-c2c(Cl)cccc2Cl)c2nc(Cc3ccc(OCCO)cc3)[nH]c(=O)c12 | 0.0291 µM (active) | – | – |
| CC(C)Nc1cc(C(F)(F)F)cc2nc(NC(=O)c3cccnc3)nn12 | – | -10.3% and 1% | – |
| Clc1cccc(-n2nnnc2NCc2ccccc2Oc2ccccn2)c1Cl | – | – | inactive |
| CCCn1c(=O)c2[nH]c(-c3cnn(Cc4cccc(C(F)(F)F)c4)c3)nc2n(CC)c1=O | – | -9.35% | – |
| CCn1cc(-c2ccnc3[nH]c(-c4cccc(CN(C)C)c4)cc23)c(-c2ccc(NC(=O)N(C)C)cc2)n1 | 14.8 µM (active) | – | – |
| C=CC(=O)Nc1cccc(Oc2nc(Nc3ccc(N4CCN(C)CC4)cc3)ncc2Cl)c1 | 4.18 µM (active) and 920 nM (active) | – | – |
| Cc1cc(Nc2cc(N3CCN(C)CC3)nc(C=Cc3ccccc3)n2)n[nH]1 | 5.4 µM (active) | – | – |
| O=C(NCCCNc1nc(Nc2cccc(NC(=O)N3CCCC3)c2)ncc1I)c1cccs1 | 5.9 µM (active) | – | – |
| Cc1c(Cn2c(C)nc3c(C(=O)O)cc(N4CCOCC4)cc32)cccc1C(F)(F)F | – | -5.25% | – |
| CC(=O)c1c(C)c2cnc(Nc3ccc(N4CCNCC4)cn3)nc2n(C2CCCC2)c1=O | – | -3.02% | – |
| Nc1cc(C(F)(F)F)c(-c2cc(N3CCOCC3)nc(N3CCOCC3)n2)cn1 | 2.06 µM (active) | – | – |
| Nc1ccccc1NC(=O)c1ccc(CNc2nccc(-c3cccnc3)n2)cc1 | 4.18 µM (active) and 5.17 µM (active) | – | – |
| O=C(Nc1ncc(-c2cc(C(F)F)nn2-c2c(Cl)cccc2Cl)s1)C1CC1 | 1.48 µM (active) and 3.66 µM (active) | – | – |
